# In PubChem BioAssay AID1159580 (chemical genetic matrix, 2015):
# “And” between values parts separate entries of the source, which are not always exact repeats. Equal entries are not always repeated. Out of some 5,500 compounds screened, about 2,000 (36%) were called active. About 18% were inconclusive and are not listed. This is one part of the list. A number with no mark means an inactive call. No stated cut-off is given here; in the data, active means normalized growth mostly below about 0.91 (no sharp cut-off); inconclusive means no clear call, values can overlap the other calls; inactive means mostly above about 0.92.
# Assay: chemical genetic growth profiling, strain panel (AID 1159580);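 further: tested at 20 µM; growth read once vehicle control cultures reached saturation at 30 °C; 1 = growth at the plate median or of vehicle wells; lower values mean less growth of the strain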
# Conditions: S. cerevisiae deletion strains, growth OD
smiles,measurement,setting,value
CC(CN(C)C)CN1c2ccccc2CCc2ccccc21 (stereo not given),normalized growth,"locus YAL013W, strain DEP1, active compounds read low",1
same,normalized growth,"locus YAL021C, strain ccr4, active compounds read low",0.893 (active)
same,normalized growth,"locus YAL026C, strain drs2, active compounds read low",0.982
same,normalized growth,"locus YAL030W, strain snc1, active compounds read low",0.977
same,normalized growth,"locus YAL040C, strain CLN3, active compounds read low",1.03
same,normalized growth,"locus YBL061C, strain skt5, active compounds read low",0.984
same,normalized growth,"locus YBR009C, strain hhf1, active compounds read low",0.972
same,normalized growth,"locus YBR021W, strain FUR4, active compounds read low",1.01
same,normalized growth,"locus YBR023C, strain chs3, active compounds read low",0.975
same,normalized growth,"locus YBR171W, strain sec66, active compounds read low",0.963
same,normalized growth,"locus YBR229C, strain ROT2, active compounds read low",1.01
same,normalized growth,"locus YBR231C, strain swc5, active compounds read low",0.976
same,normalized growth,"locus YBR279W, strain paf1, active compounds read low",0.988
same,normalized growth,"locus YCL011C, strain gbp2, active compounds read low",0.973
same,normalized growth,"locus YCL016C, strain dcc1, active compounds read low",0.974
same,normalized growth,"locus YCL029C, strain bik1, active compounds read low",1.02
same,normalized growth,"locus YCL061C, strain MRC1 (second series), active compounds read low",1.01
same,normalized growth,"locus YCL061C, strain MRC1, active compounds read low",0.986
same,normalized growth,"locus YCL069W, strain vba3, active compounds read low",0.969
same,normalized growth,"locus YCR088W, strain abp1, active compounds read low",0.977
same,normalized growth,"locus YDL005C, strain med2, active compounds read low",0.973
same,normalized growth,"locus YDL035C, strain GPR1, active compounds read low",1.01
same,normalized growth,"locus YDL040C, strain nat1, active compounds read low",0.976
same,normalized growth,"locus YDL074C, strain BRE1, active compounds read low",1.02
same,normalized growth,"locus YDL101C, strain DUN1, active compounds read low",1
same,normalized growth,"locus YDL134C, strain PPH21, active compounds read low",1.01
same,normalized growth,"locus YDL185W, strain tfp1, active compounds read low",1.02
same,normalized growth,"locus YDL192W, strain arf1, active compounds read low",1.01
same,normalized growth,"locus YDR001C, strain nth1, active compounds read low",0.977
same,normalized growth,"locus YDR069C, strain doa4, active compounds read low",0.921
same,normalized growth,"locus YDR101C, strain arx1, active compounds read low",1.02
same,normalized growth,"locus YDR137W, strain rgp1, active compounds read low",1.2 [resistant] (active)
same,normalized growth,"locus YDR150W, strain NUM1, active compounds read low",1.02 and 1.01
same,normalized growth,"locus YDR159W, strain sac3, active compounds read low",0.977
same,normalized growth,"locus YDR162C, strain NBP2, active compounds read low",1.01
same,normalized growth,"locus YDR195W, strain ref2",0.999
same,normalized growth,"locus YDR297W, strain sur2, active compounds read low",0.975
same,normalized growth,"locus YDR318W, strain mcm21, active compounds read low",1.02
same,normalized growth,"locus YDR334W, strain swr1, active compounds read low",0.946
same,normalized growth,"locus YDR335W, strain msn5, active compounds read low",0.975
same,normalized growth,"locus YDR363W, strain ESC2, active compounds read low",0.993
same,normalized growth,"locus YDR388W, active compounds read low",1.02
same,normalized growth,"locus YDR392W, strain spt3, active compounds read low",0.96
same,normalized growth,"locus YDR502C, strain sam2, active compounds read low",1.03
same,normalized growth,"locus YEL003W, strain gim4, active compounds read low",0.965
same,normalized growth,"locus YEL037C, strain rad23, active compounds read low",0.954
same,normalized growth,"locus YEL061C, strain CIN8 (second series), active compounds read low",0.96
same,normalized growth,"locus YEL061C, strain CIN8, active compounds read low",1.01
same,normalized growth,"locus YER002W, strain NOP16, active compounds read low",1.01
same,normalized growth,"locus YER015W, strain faa2, active compounds read low",0.961
same,normalized growth,"locus YER016W, strain bim1, active compounds read low",0.975
same,normalized growth,"locus YER110C, active compounds read low",1.02
same,normalized growth,"locus YER111C, strain swi4, active compounds read low",0.974
same,normalized growth,"locus YER155C, strain BEM2 (second series), active compounds read low",0.948
same,normalized growth,"locus YER155C, strain BEM2, active compounds read low",1
same,normalized growth,"locus YER167W, strain BCK2, active compounds read low",1.01
same,normalized growth,"locus YFR010W, strain ubp6, active compounds read low",0.954
same,normalized growth,"locus YGL078C, strain dbp3, active compounds read low",1.01
same,normalized growth,"locus YGL086W, strain mad1, active compounds read low",1.01
same,normalized growth,"locus YGL167C, strain pmr1, active compounds read low",0.98
same,normalized growth,"locus YGL173C, strain kem1, active compounds read low",0.972
same,normalized growth,"locus YGL227W, strain vid30, active compounds read low",0.978
same,normalized growth,"locus YGL240W, strain doc1, active compounds read low",0.969
same,normalized growth,"locus YGL248W, strain PDE1, active compounds read low",0.996
same,normalized growth,"locus YGL253W, strain hxk2, active compounds read low",0.977
same,normalized growth,"locus YGR078C, strain PAC10, active compounds read low",1.01
same,normalized growth,"locus YGR135W, strain pre9, active compounds read low",1.02
same,normalized growth,"locus YGR229C, strain SMI1, active compounds read low",0.978
same,normalized growth,"locus YGR252W, strain gcn5, active compounds read low",0.97
same,normalized growth,"locus YHR013C, strain ard1, active compounds read low",0.833 (active)
same,normalized growth,"locus YHR027C, strain rpn1, active compounds read low",0.966
same,normalized growth,"locus YHR030C, strain SLT2, active compounds read low",1.02 and 0.988
same,normalized growth,"locus YHR079C, strain IRE1 (second series), active compounds read low",1.01
same,normalized growth,"locus YHR079C, strain IRE1, active compounds read low",0.981
same,normalized growth,"locus YHR094C, strain hxt1, active compounds read low",1.01
same,normalized growth,"locus YHR129C, strain ARP1, active compounds read low",1.01
same,normalized growth,"locus YHR142W, strain chs7, active compounds read low",0.971
same,normalized growth,"locus YHR200W, strain rpn10, active compounds read low",1.03
same,normalized growth,"locus YIL066C, strain RNR3, active compounds read low",1
same,normalized growth,"locus YIL073C, strain SPO22, active compounds read low",1.07
same,normalized growth,"locus YIL125W, strain kgd1, active compounds read low",1.01
same,normalized growth,"locus YIR030C, strain dcg1, active compounds read low",1.01
same,normalized growth,"locus YJL092W, strain hpr5, active compounds read low",0.936
same,normalized growth,"locus YJL095W, strain BCK1 (second series), active compounds read low",0.984
same,normalized growth,"locus YJL095W, strain BCK1, active compounds read low",0.984 and 0.986
same,normalized growth,"locus YJL115W, strain asf1, active compounds read low",0.957
same,normalized growth,"locus YJL129C, strain trk1, active compounds read low",0.973
same,normalized growth,"locus YJL134W, strain LCB3, active compounds read low",1
same,normalized growth,"locus YJL154C, strain vps35, active compounds read low",0.978
same,normalized growth,"locus YJL164C, strain tpk1, active compounds read low",0.973
same,normalized growth,"locus YJL166W, strain qcr8, active compounds read low",0.963
same,normalized growth,"locus YJL168C, strain set2, active compounds read low",1.02
same,normalized growth,"locus YJL187C, strain SWE1 (second series), active compounds read low",0.988
same,normalized growth,"locus YJL187C, strain SWE1, active compounds read low",0.965
same,normalized growth,"locus YJR043C, strain POL32, active compounds read low",1
